The supplement of paper PMC6555819

Legend:
Test in all cases: PBM binding z-score (relative to random genomic background probes); higher = stronger binding; sequences stand for … in GC…GCGATTGACAGCGTAGAATGAAGG
[1] = system: PPARg:RXRa DBDmut IVT, anti-RXR (DBD mutation: RXRa K156A/R161A, NR concentration 270 nM, RXRa partner concentration 90 nM)
Method in brief: (§1)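 Binding z-scores take random background probes as their reference. They come from custom Agilent 4×180K protein-binding microarrays incubated 1 h with ligand-free nuclear receptor dimers, with antibodies against each partner (one per run) detecting binding. Scanned fluorescence was regression-normalized.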

[2] = system: PPARg:RXRa IVT, anti-PPARg (NR concentration 270 nM, RXRa partner concentration 90 nM)
Method in brief: as §1

[3] = system: PPARg DBDmut:RXRa IVT, anti-PPARg (DBD mutation: PPARg1 K132A/R137A, NR concentration 270 nM, RXRa partner concentration 90 nM)
Method in brief: as §1

[4] = system: PPARg DBDmut IVT, anti-PPARg (DBD mutation: PPARg1 K132A/R137A, NR concentration 270 nM)
Method in brief: as §1

[5] = system: PPARg homodimer (NR concentration 180 nM)
Method in brief: as §1

[6] = system: PXR:RXRa (NR concentration 270 nM, RXRa partner concentration 90 nM)
Method in brief: as §1

[7] = system: PXR homodimer (NR concentration 270 nM)
Method in brief: as §1

[8] = system: RARa:RXR (NR concentration 270 nM, RXRa partner concentration 90 nM)
Method in brief: as §1

[9] = system: RARa homodimer (NR concentration 270 nM)
Method in brief: as §1

[10] = system: RARb:RXRa (NR concentration 270 nM, RXRa partner concentration 90 nM)
Method in brief: as §1

[11] = system: RARb homodimer (NR concentration 270 nM)
Method in brief: as §1

[12] = system: RARg:RXRa (NR concentration 270 nM, RXRa partner concentration 90 nM)
Method in brief: as §1

[13] = system: RARg homodimer (NR concentration 270 nM)
Method in brief: as §1

[14] = system: RXRa DBDmut IVT, anti-RXR (DBD mutation: RXRa K156A/R161A, NR concentration 90 nM)
Method in brief: as §1

[15] = system: RXRa homodimer (NR concentration 180 nM)
Method in brief: as §1

[16] = system: THRa:RXRa (NR concentration 90 nM, RXRa partner concentration 90 nM)
Method in brief: as §1

[17] = system: THRa homodimer (NR concentration 90 nM)
Method in brief: as §1

[18] = system: VDR homodimer (NR concentration 270 nM)
Method in brief: as §1

Sequence | PBM binding z-score [1] | PBM binding z-score [2] | PBM binding z-score [3] | PBM binding z-score [4] | PBM binding z-score [5] | PBM binding z-score [6] | PBM binding z-score [7] | PBM binding z-score [8] | PBM binding z-score [9] | PBM binding z-score [10] | PBM binding z-score [11] | PBM binding z-score [12] | PBM binding z-score [13] | PBM binding z-score [14] | PBM binding z-score [15] | PBM binding z-score [16] | PBM binding z-score [17] | PBM binding z-score [18]
CGAACTAGGTCAGAACAGGACAGGGAAGGATGAT | 7.1 | 7.39 | 2 | 3.12 | 1.1 | 0.778 | 0.31 | 2.03 | 0.307 | 3.02 | 2.37 | 2.58 | 2.91 | 0.62 | 1.26 | 3.92 | 0.578 | 0.472
CTCGAAAGGTAGTGCTCAGGTGAGTATACCAAAC | -0.0569 | -0.0512 | -0.21 | -0.517 | -0.0331 | -0.295 | -0.0771 | 0.238 | 0.44 | -0.123 | -0.0122 | -0.12 | 0.0951 | -0.0232 | -0.198 | 1.61 | 0.482 | -0.438
GCGACGGGGGCATCAGCAGGTTACCATAACTTAA | 1.76 | 4.14 | 7.32 | 9.29 | 1.83 | 3.29 | 0.826 | 3.42 | -0.447 | 3.16 | 2.43 | 5.01 | 2.7 | 3.03 | 3.26 | 3.25 | 1.61 | 1.88
TCTGCTAGCTCAACGATGGTCAGCTAATCTGCTA | 0.317 | -0.338 | -0.717 | -0.143 | -1.44 | -0.381 | -0.501 | -0.407 | -1.12 | -0.267 | -0.694 | -0.391 | -0.546 | 0.109 | -0.436 | -0.558 | -1.1 | -0.902
GCTGGTTGGTCAGTAAAAGGTCACACACCGGTCG | 0.091 | 2.51 | 0.438 | 0.205 | 3.78 | 5.07 | 1.42 | 6.03 | 2.87 | 4.3 | 5.18 | 5.81 | 5.42 | 0.18 | 5.73 | 3.5 | 2.21 | 2.29
CCTACAGGGCCATTCAGAGGTCATTGATCATATG | 0.235 | 0.996 | -0.322 | -0.38 | 1.96 | 5.17 | 2.91 | 5.04 | 0.639 | 3.47 | 4.27 | 5.34 | 3.29 | 1.85 | 3.85 | 3.38 | 1.34 | 4.16
AGAATGAGGTTAAGATCAGGAAAACAGAATACAT | 2.5 | 2.67 | 1.33 | 0.813 | 0.0242 | 1.08 | 0.189 | 1.93 | 0.732 | 1.9 | 0.79 | 2 | 1.73 | 0.917 | 2.65 | 2.28 | 0.529 | 0.435
GCTGCTAGGTCAACTGATGGTTAGCTAAAGCTCG | 5.04 | 4.29 | 1.41 | -0.602 | 1.62 | 1.55 | -0.971 | 2.73 | -0.0413 | 4.31 | 3.25 | 4.51 | 5.52 | 1.85 | 2.81 | 2.94 | 0.862 | -0.316
TCTGCTAGGTCAGTTGGCCAGCTAACGAGCTGCC | 2.81 | 2.82 | 0.783 | 0.614 | -0.509 | -0.116 | -0.845 | 0.0154 | -1.78 | 3.44 | 2.15 | 2.56 | 3.53 | 0.428 | 0.616 | 1.27 | -0.473 | -0.804
CCTATTAGTTGACCAAAAGGGCAACCGAAGCTCG | 0.681 | 1.22 | -0.0971 | 1.05 | 2.38 | 1.09 | 0.687 | 1.37 | 1.39 | 2.51 | 3.11 | 2.31 | 1.84 | 0.787 | 1.09 | 0.99 | 0.0968 | 0.7
CGTCCAAGGTCATAGGAAGTCAGTGAAGACAGAT | 3.11 | 3.4 | 0.667 | -0.147 | 2.75 | 3.99 | 0.915 | 4.28 | 0.466 | 4.81 | 3.7 | 5.5 | 5.7 | 3.77 | 5.28 | 3.81 | 2.31 | 2.43
TATACAGGGTCCAAGGCCAGAGTACGAATGTCGA | -0.0833 | 0.889 | 1 | 0.775 | 0.44 | 0.336 | 0.699 | 0.0317 | 0.427 | 1.2 | 1.18 | 0.986 | 1.15 | 1.17 | 0.823 | 0.402 | 0.398 | 2.03
TCTATTAGTTGATTCGGGCAACCGAAACAGCGGA | 1.91 | 0.598 | 0.957 | 0.979 | 0.106 | 0.3 | 0.223 | 0.414 | 0.742 | 0.671 | 0.249 | 0.385 | 0.285 | 1.15 | 0.328 | 0.247 | 0.0848 | 0.228
TAGCCTAGGTCATGGGGGCCAGTATAGTGTCGGC | 1.91 | 4.23 | 4.89 | 4.09 | 2.19 | 3.01 | 0.254 | 3.41 | 0.4 | 4.04 | 3.76 | 4.91 | 4.98 | 0.677 | 3.54 | 3.64 | 2.29 | 1.94
ACTATTGGTTGACTTAGGGCAACCGATACGACGC | -0.408 | 0.507 | 0.7 | 0.813 | -0.419 | 0.245 | -0.0405 | 0.77 | -0.0341 | 0.653 | 0.788 | 0.838 | 0.894 | 0.419 | 0.479 | 1.66 | 0.213 | -0.0545
CAAACTAGGTCACCGGAAGGTCAGAGTCCGCATG | 8.5 | 8.94 | 4.78 | 2.92 | 4.96 | 4.71 | 0.703 | 6.14 | 2.03 | 5.31 | 5.45 | 7.9 | 7.02 | 1.63 | 5.06 | 4.19 | 2.73 | 2.14
